Screening data (PubChem)
p53 reactivator: restores transcriptional activity of mutant p53; H1299 p53-A138V BP100-luciferase reporter, luminescence, 24 h; Potency, µM (highest dose often 92.2 µM), inactives show at the top dose activity change, positive = activation, hits mostly activators; 320,000 tested, 0.063% active; further: potency means the concentration at half of the fitted maximal effect; % of control where 0% means no effect; nearly all actives have a fitted effect of over 45% in size
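H1299 (p53-null), stable ts p53-A138V + BP100-Luc; 1000 cells/well, Opti-MEM/10% FBS; cpd 4 pt, 1:5; 24 h, 37 deg C, 5% CO2; detection reagent 10 min RT; luminescence.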
A549 tox-1: counter-screen for Nrf2 inhibitors: cytotoxicity in A549 cells; A549 ARE-Fluc cells, CellTiter-Fluor viability, 18-24 h; Potency, µM (titrated, usually from 46 µM), for inactives: at the highest dose activity change, negative = cytotoxicity, most hits filed as inhibitors; 390,000 tested, 0.16% active; further: potency means the concentration at half of the fitted maximal effect; on the % scale 0 is the no-effect control and ±100 the full control effect
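A549 ARE-Fluc cells in 5% FBS OPTI-MEM, 5000 cells/well, rested 2 h then exposed to compounds in concentration-response for 18-24 h at 37 °C. Viability by CellTiter-Fluor fluorescence (Ex 405/Em 525) after 30 min; luciferase luminescence (BugLite, 15 min, RT) read afterwards.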
Nrf2 ARE act: activates Nrf2 signaling. AREc32 ARE-luciferase reporter (MCF7-derived line), luminescence, 24 h. 410,000 tested, 0.31% active. Potency, µM (series often up to 46.1 µM), inactives show at the top dose activation, actives largely listed as activators; further: potency means the concentration at half of the fitted maximal effect; % of control where 0% means no effect; nearly all actives have a fitted effect of over 65% in size
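Luciferase luminescence (Steady-Glo, 30 min at room temperature) served as the read-out of ARE activation in AREc32 cells treated with compounds for 24 hr at 37 deg C.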
BRCA1 expr act: BRCA1 expression activation | MCF7-BRCA1-FFLuc reporter, luminescence, 48 h; response scale: scaled: vehicle 0%, 10 µM genistein 100% | 380,000 tested, 1.1% active | AID 624202 | Potency, µM (highest dose often 46.1 µM), inactives show at the top dose activation, most hits filed as activators; further: potency means the concentration at half of the fitted maximal effect; nearly all actives have a fitted effect of over 80% in size
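Cells: MCF7-BRCA1-FFLuc, 2000/well. Exposure: 48 h, 37 °C, 5% CO2. Read: luminescence, 15 min post-substrate. Controls: genistein 10 microM (maximal activation), DMSO (neutral).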
Nrf2 block: blocks Nrf2 signaling; 360,000 tested, 2.1% active; A549 ARE-Fluc reporter, luciferase luminescence, 18-24 h; AID 504444; Potency, µM (highest dose often 46 µM), inactives show at the top dose activity change, negative = inhibition, actives largely listed as inhibitors; further: potency means the concentration at half of the fitted maximal effect; on the % scale 0 is the no-effect control and ±100 the full control effect; nearly all actives have a fitted effect of over 60% in size
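Nrf2 function is reported as luminescence of an ARE-controlled luciferase in A549 cells. Compounds were tested at several concentrations, and a CellTiter-Fluor read on the same wells flagged cytotoxicity.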
IL2 activator: activates IL-2 in a cell-based reporter assay; 360,000 tested, 0.065% active; activation, % (series mostly up to about 46 µM); AID 652025; IL-2 activation reporter assay, cell-based qHTS; stimulated with anti-CD3/CD4/CD28 beads; in transgenic mouse T cells; in the data active means activation above about 50%; inconclusive means mostly about 30% to 49%; further: 0% is about no effect
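Using fluorescent plate cytometry, EGFP and DsRed are detected in transgenic mouse T cells stimulated 18 h at 37 degrees C with antibody-coated beads after 60 min compound pretreatment.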
FLuc enzyme inh: counter-screen for Nrf2 inhibitors: firefly luciferase enzyme inhibition | purified firefly luciferase, luminescence inhibition | shares compounds with Nrf2 block | 1,400 tested, 4% active | Potency, µM (titrated, usually from 57.5 µM), without a hit: top-dose activity change, negative = inhibition, most hits filed as inhibitors; further: potency means the concentration at half of the fitted maximal effect; on the % scale 0 is the no-effect control and ±100 the full control effect; nearly all actives have a fitted effect of over 65% in size
Target sequence (P08659 whole entry, looked up): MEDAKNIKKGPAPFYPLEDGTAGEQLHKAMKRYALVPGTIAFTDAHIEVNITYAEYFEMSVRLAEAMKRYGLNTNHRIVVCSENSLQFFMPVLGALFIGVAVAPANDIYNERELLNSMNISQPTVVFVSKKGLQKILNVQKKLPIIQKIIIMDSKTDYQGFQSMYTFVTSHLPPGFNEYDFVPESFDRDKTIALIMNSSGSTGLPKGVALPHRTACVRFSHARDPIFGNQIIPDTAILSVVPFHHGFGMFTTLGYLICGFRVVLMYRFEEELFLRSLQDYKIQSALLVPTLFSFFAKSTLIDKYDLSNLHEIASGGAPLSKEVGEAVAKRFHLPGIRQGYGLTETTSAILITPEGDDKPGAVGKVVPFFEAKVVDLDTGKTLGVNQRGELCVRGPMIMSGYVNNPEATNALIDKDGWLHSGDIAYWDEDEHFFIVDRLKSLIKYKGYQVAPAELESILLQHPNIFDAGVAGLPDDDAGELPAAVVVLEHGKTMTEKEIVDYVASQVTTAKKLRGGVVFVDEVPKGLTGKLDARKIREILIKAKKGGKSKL
A549 tox-2: toxic to A549 ARE-Fluc cells in Nrf2 counterscreen; Potency, µM (titrated, usually from 46.1 µM), for the others: at the highest dose activity change, negative = cytotoxicity, actives largely listed as inhibitors; shares compounds with Nrf2 block; A549 ARE-Fluc cells, cytotoxicity counterscreen; 1,400 tested, 2% active; AID 720523;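 further: potency means the concentration at half of the fitted maximal effect; cells exposed to compounds for 18 to 24 hours; on the % scale 0 is the no-effect control and ±100 the full control effect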
ARE-Fluc inh: confirmation of Nrf2 inhibitors in A549 ARE reporter cells. shares compounds with Nrf2 block. A549 ARE-firefly luciferase reporter, luminescence. Potency, µM (titrated, usually from 46.1 µM), for inactives: top-dose activity change, negative = inhibition, hits mostly inhibitors. 1,400 tested, 74% active; further: potency means the concentration at half of the fitted maximal effect; on the % scale 0 is the no-effect control and ±100 the full control effect; nearly all actives have a fitted effect of over 65% in size
The depositor's hits bear a star. Shown are actives, neighbours in structure and some others; about 3.2% of the full set was active somewhere. Unless noted, the call rests on the fitted dose curve; in most records, active means well fitted curve in the direction sought with a large enough effect; inconclusive means small, poorly fitted or top-dose-only effect, or another doubt; inactive means no such curve, though single readings can be large; an effect the other way counts as inactive or inconclusive.

COc1ccc(-c2cc3ccc(O)c(CN4CCCCC4C)c3oc2=O)cc1OC (centres undefined) was read as A549 tox-1 inconclusive and Nrf2 ARE act -1%.
For Cc1nnc(NC(=O)C2CCN(S(=O)(=O)c3cc([N+](=O)[O-])ccc3Cl)CC2)o1 the results were p53 reactivator 28%, A549 tox-1 1%, Nrf2 ARE act 19%, BRCA1 expr act -22%, Nrf2 block -5% and IL2 activator 0.
For O=C(O)CCSc1ncnc2sc(-c3ccccc3)cc12 the results were p53 reactivator -12%, A549 tox-1 -14%, Nrf2 ARE act -2%, BRCA1 expr act -85%, Nrf2 block 2.1µM*, IL2 activator 0, FLuc enzyme inh 9.5µM*, A549 tox-2 -3% and ARE-Fluc inh 6.5µM*.
Cc1ccc2c(c1)N(S(=O)(=O)c1cc(-c3onc(C)c3C)ccc1C)CCO2 was read as p53 reactivator -2%, A549 tox-1 1%, Nrf2 ARE act 0%, BRCA1 expr act -47%, Nrf2 block 8.2µM*, IL2 activator -3, FLuc enzyme inh 1%, A549 tox-2 2% and ARE-Fluc inh inconclusive.
N#Cc1cc2ccccc2nc1N was read as p53 reactivator 3%, A549 tox-1 10%, Nrf2 ARE act 2%, BRCA1 expr act 14%, Nrf2 block 8% and IL2 activator -3.
`c1ccc(CNc2ncnc3ccccc23)cc1` gave p53 reactivator -4%, A549 tox-1 -3%, Nrf2 ARE act -1%, BRCA1 expr act -42%, Nrf2 block 4.6µM*, IL2 activator -2, FLuc enzyme inh 0%, A549 tox-2 -12% and ARE-Fluc inh 6.5µM*.
For CN(C)CCN1C(=O)c2cccc3cc([N+](=O)[O-])cc(c23)C1=O the results were A549 tox-1 8.2µM*, Nrf2 ARE act -2%, BRCA1 expr act -83%, Nrf2 block 1.6µM*, IL2 activator -6, FLuc enzyme inh 1%, A549 tox-2 inconclusive and ARE-Fluc inh 2.6µM*.
CCC(Sc1nnc(-c2ccc(F)cc2)c(-c2ccc(F)cc2)n1)C(=O)NC1CCCC1 (centres undefined) was read as A549 tox-1 -1% and Nrf2 ARE act 5%.
`Oc1ccccc1C(Nc1nccs1)c1ccc2cccnc2c1O` (centres undefined) gave p53 reactivator 21%, A549 tox-1 inconclusive, Nrf2 ARE act 3%, BRCA1 expr act -81%, Nrf2 block 5.8µM*, IL2 activator 1, FLuc enzyme inh 1%, A549 tox-2 -27% and ARE-Fluc inh 13µM*.
For Cc1cc2c(cc1C)C(=O)NC(C)(C)C2 the results were A549 tox-1 0%, Nrf2 ARE act 0%, BRCA1 expr act 39%, Nrf2 block 7.3µM*, IL2 activator -1, FLuc enzyme inh -1%, A549 tox-2 0% and ARE-Fluc inh 18%.
For COCCSc1nnc(NC(=O)CSc2ccccc2)s1 the results were p53 reactivator 7%, A549 tox-1 15%, Nrf2 ARE act 0%, BRCA1 expr act -2%, Nrf2 block -5% and IL2 activator -3.
CCCC(=O)NC(NC(=S)Nc1ccc(N=Nc2ccccc2)cc1)C(Cl)(Cl)Cl (centres undefined) was read as p53 reactivator inconclusive, A549 tox-1 inconclusive, Nrf2 ARE act -1%, BRCA1 expr act -84%, Nrf2 block 8.2µM*, IL2 activator -1, FLuc enzyme inh -21%, A549 tox-2 inconclusive and ARE-Fluc inh 7.3µM*.
COc1ccc(NC(=O)CSc2nc3ccccc3n2CC(=O)N2CCCC(C)C2)cc1 (centres undefined) was read as A549 tox-1 -14% and Nrf2 ARE act 0%.
For CCN(CC)S(=O)(=O)c1ccc(/C=C/C(=O)Nc2ccc(F)c(F)c2F)cc1 the results were p53 reactivator 14%, A549 tox-1 -4%, Nrf2 ARE act 6%, BRCA1 expr act -23%, Nrf2 block inconclusive, IL2 activator 5, FLuc enzyme inh -10%, A549 tox-2 -5% and ARE-Fluc inh inconclusive.
For COc1ccccc1CCc1nnc(CCC(=O)N(C)Cc2cccc3cnccc23)o1 the results were p53 reactivator 6%, A549 tox-1 1%, Nrf2 ARE act 4%, BRCA1 expr act inconclusive, Nrf2 block inconclusive and IL2 activator -2.
Screening CCN(CC)c1ccc(/C=C/c2ccccn2)cc1 returned FLuc enzyme inh -13%, A549 tox-2 9.2µM* and ARE-Fluc inh 1.6µM*.
For COc1cc(NS(=O)(=O)c2ccc(-c3cc(C)no3)cc2)cc(OC)c1 the results were A549 tox-1 -4%, Nrf2 ARE act 1%, Nrf2 block 6.5µM*, FLuc enzyme inh -2%, A549 tox-2 -19% and ARE-Fluc inh 16µM*.
CC(C)[N+](C)(CCOC(=O)C1c2ccccc2Oc2ccccc21)C(C)C was read as p53 reactivator 3%, A549 tox-1 9%, Nrf2 ARE act 0%, BRCA1 expr act -6%, Nrf2 block 5.2µM*, IL2 activator 0, FLuc enzyme inh -1%, A549 tox-2 -9% and ARE-Fluc inh 4.6µM*.
COc1ccc(C(=O)Nc2cccc(S(=O)(=O)N3CCCC3)c2)cc1S(=O)(=O)N1CCOCC1 was read as p53 reactivator -8%, A549 tox-1 -7%, Nrf2 ARE act 0%, BRCA1 expr act -26%, Nrf2 block -18% and IL2 activator -1.
For O=C(c1cccs1)N1CCCc2ccccc21 the results were p53 reactivator -7%, A549 tox-1 -7%, Nrf2 ARE act 4%, BRCA1 expr act -18%, Nrf2 block 19% and IL2 activator 0.
